# Measured values taken from PubChem BioAssay AID588405 (Sanford-Burnham Center for Chemical Genomics, 2011).
# About 6,200 (1.7%) of roughly 360,000 compounds were called active.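 The calls were made as follows: active = inhibition of at least 50% at 20 µM; inactive = the rest.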 The full list was thinned out, with actives kept by preference.
# Assay: Peg3 promoter-driven luciferase inhibitors, primary screen, cell-based, HeLa, luciferase luminescence (AID 588405)
# Conditions: HeLa PEG-Prom luciferase reporter, overnight, at 20 µM, hits give high values
row,Compound,inhibition
1,CCOc1ccc2nc(NC(=O)c3cc([N+](=O)[O-])ccc3N3CCOCC3)sc2c1,61.8% (active)
2,CN(C)c1cccc(NC(=O)c2ccc(-c3ccc(F)c(F)c3)c3ccoc23)c1,-43.1% (inactive)
3,CCc1ccc(CNC(=O)C2CCN(c3nnc(C)c4c(C)n(-c5ccc(C)cc5)nc34)CC2)cc1,99.3% (active)
4,O=C(C1CCN(c2nnc(-n3cccc3)s2)CC1)N1CCc2ccccc2C1,14.8% (inactive)
5,Cc1ccc(COc2ccc(C(=O)NN)cc2)cc1,-58.5% (inactive)
6,COCCNC(=O)C1(C)CCCN(Cc2cccc(F)c2)C1 (stereo not given),1.57% (inactive)
7,CC(=O)c1ccc(Nc2nc(C(N)c3ccccc3)cs2)cc1 (stereo not given),-58.5% (inactive)
8,CCOC(=O)C1(C)CCCN(C(=O)c2ccc(F)c(Cl)c2)C1 (stereo not given),8.51% (inactive)
9,CC(NC(=S)Nc1ccccc1)C(c1cccs1)N1CCOCC1 (stereo not given),14.7% (inactive)
10,S=C(NCCCc1ccccc1)Nc1ccc(Br)cc1,5.05% (inactive)
11,CC1(C(=O)O)CCN1C(=O)/C=C/c1ccccc1 (stereo not given),-2.65% (inactive)
12,COc1ccc(-c2nnc(SC(=O)N3c4ccccc4Sc4ccccc43)o2)cc1,51.3% (active)
13,COc1ccc(-c2nc(N)ncc2-c2ccc(Cl)cc2)c(O)c1,53.7% (active)
14,COc1ccc(-c2nnc(SC(C)C(=O)NC3CC3)o2)cc1 (stereo not given),-27.6% (inactive)
15,C=CC(=O)Nc1ccc(Nc2ccnc(Nc3ccc(N4CCN(C)CC4)cc3)n2)cc1,20.3% (inactive)
16,Cc1ccc(/C=C(\C#N)C(=O)Nc2cccc3ncccc23)o1,-27.1% (inactive)
17,COc1ccc(OC)c(S(=O)(=O)N2CCCC(C(=O)NCCc3ccccc3)C2)c1 (stereo not given),5.79% (inactive)
18,CCCC(=O)N1CCC1(C)C(=O)NCc1ccc(C(C)C)cc1 (stereo not given),1.21% (inactive)
19,Cc1ccc(NC(=O)[C@H](Cc2ccccc2)NC(=O)CC[C@H]2O[C@@H](n3ccc(=O)[nH]c3=O)[C@H](O)[C@@H]2O)cc1C,4.14% (inactive)
20,COc1cccc(CN(C)C(=O)CC[C@H]2O[C@@H](n3cnc4c(NC(=O)c5ccccc5)ncnc43)[C@H](O)[C@@H]2O)c1,4.1% (inactive)
21,CCCNC(=O)c1cc(C2CCCCN2S(=O)(=O)c2cn(C)cn2)on1 (stereo not given),-3.04% (inactive)
22,CC(C)n1cnc2c(Nc3cccc(Cl)c3)nc(N(CCO)CCCO)nc21,96.1% (active)
23,COc1ccc(-c2cc(NC(C)=O)c3ncc(-c4cc(OC)c(OC)c(OC)c4)n3c2)cn1,9.76% (inactive)

row,Compound,inhibition
1,O=S1(=O)CCN(C2CCCCCCCCCCC2)CC1,0.61% (inactive)
2,Cc1ccc(CN2CC(N3CCC(Cc4ccccc4)CC3)CS2(=O)=O)cc1 (stereo not given),15.9% (inactive)
3,CCC(=O)c1ccc(OC(=O)/C=C/c2cc(OC)c(OC)c(OC)c2)cc1,3.36% (inactive)
4,Cc1c(CN2CCC(CO)(CCOc3ccccc3)CC2)[nH]c2ccc(Cl)cc12,85.4% (active)
5,CCc1ccc([C@@H]2CC(=O)[C@@H]3CN(S(=O)(=O)c4ccc(C)cc4)[C@H](c4ccc(Cl)cc4)C[C@@H]3N2S(=O)(=O)c2ccc(C)cc2)cc1,15.4% (inactive)
6,CCOc1ccc(Cl)cc1-c1cc(C(=O)NCc2cccs2)[nH]n1,-9.07% (inactive)
7,Cc1nnc(SCC(=O)N2c3ccccc3C(C)(c3ccc(Cl)cc3)CC2(C)C)s1 (stereo not given),51.1% (active)
8,O=C(CCn1c(=S)[nH]c2cc3c(cc2c1=O)OCO3)NCc1ccc(Cl)cc1,9.93% (inactive)
9,CN(CC1CCCO1)S(=O)(=O)c1ccc(C(=O)Nc2ccc(F)cc2)cc1 (stereo not given),21.5% (inactive)
10,O=C(/C=C/c1ccc(F)cc1)NC(=S)NNC(=O)c1cccnc1,8.82% (inactive)
11,O=C(N/N=C/c1ccccn1)C12CC3CC(CC(C3)C1)C2,-8.28% (inactive)
12,CC(C)NC(=O)Nc1ccc2c(c1)C(=O)N([C@H](C)CO)C[C@H](C)[C@@H](CN(C)Cc1ccc(C(F)(F)F)cc1)OCCCC[C@@H](C)O2,12.5% (inactive)
13,CC1CN(Cc2ccccc2)C(=S)NC1=O (stereo not given),-2.37% (inactive)
14,CC(OC(=O)/C=C/c1ccccc1)C(=O)NC1CCCCC1C (stereo not given),6.61% (inactive)
15,O=C(NC1CCCC1)C(c1c(F)cccc1Cl)N(C(=O)c1csnn1)C1CC1 (stereo not given),16.7% (inactive)
16,CN(C)CCNC(=O)c1cccc(-c2cnc3c(NC=O)cc(-c4cccc(C(F)(F)F)c4)cn23)c1,98.7% (active)
17,O=C(/C=C/c1ccc(OCc2c(F)cccc2Cl)cc1)N1CCOCC1,-42.8% (inactive)
18,Cc1cccc(CN2CCN(C3CN(Cc4ccccc4)S(=O)(=O)C3)CC2)c1 (stereo not given),24.2% (inactive)
19,CC(C)OCCCNC(=O)CN1C(=O)/C(=C/c2ccccc2F)Oc2ccccc21,4.52% (inactive)
20,Cc1cc(NC(=O)COC(=O)/C=C/c2ccc(C)o2)no1,6.71% (inactive)
21,COc1ccc(-c2n[nH]c3c2CN(C(=O)c2ccc(F)cc2)CC3)cc1,-4.89% (inactive)
22,CC1(c2nnc(Cc3ccccc3)o2)CC(c2ccccc2F)=NO1 (stereo not given),7.03% (inactive)
23,COc1ccc(CNC(=O)C[C@H]2C[C@H](C(=O)N3CCOCC3)[C@@]3(CCC4CCCC4)c4[nH]c5ccc(Cl)cc5c4CCN3C2=O)cc1OC,56.1% (active)

row,Compound,inhibition
1,COc1ccc(OC)c(C(O)c2ncc(-c3cccc(C(F)(F)F)c3)[nH]2)c1 (stereo not given),1.51% (inactive)
2,CN1CCN(c2ccc(NC(=O)c3ccc4c(c3)[nH]c(=O)n4Cc3ccc(F)cc3)cc2)CC1,24.3% (inactive)
3,CCCc1nc(N2CCN(C)CC2)c2sc(=S)n(-c3ccccc3)c2n1,30.8% (inactive)
4,Clc1ccc2nc(-c3ccccc3)nc(C(Cl)Cl)c2c1,107% (active)
5,NC(c1csc(NC(=O)Nc2cccc(C(F)(F)F)c2)n1)C1CCCCC1 (stereo not given),111% (active)
6,CC1(C(=O)NS(=O)(=O)c2cccs2)CCN1C(=O)Cc1ccc(-c2ccccc2)cc1 (stereo not given),1.06% (inactive)
7,O=CNc1cc(-c2ccc(C(=O)N3CCOCC3)cc2)cn2c(-c3ccc(F)cc3)cnc12,38.7% (inactive)
8,CNC(=O)c1ccsc1NC(=O)c1ccc(S(=O)(=O)N2CCc3ccccc32)cc1,50.7% (active)
9,CC1(C(=O)Nc2cccc3c2CCCC3)CCN1C(=O)CCc1ccc(Cl)cc1Cl (stereo not given),36.2% (inactive)
10,N#CCCN(C(=O)COC(=O)C1CCN(c2ccc(C(F)(F)F)cn2)CC1)c1ccc(F)cc1,-15.9% (inactive)
11,O=C(COC(=O)C12CC3CC(CC(O)(C3)C1)C2)NC12CC3CC(CC(C3)C1)C2,9.7% (inactive)
12,CCOC(=O)C1CN(S(=O)(=O)c2ccc(OC)cc2)c2cc(Cl)ccc2O1 (stereo not given),8.58% (inactive)
13,CCCNC(=O)C1(C)CCCN(Cc2cccc(C(F)(F)F)c2)C1 (stereo not given),2.53% (inactive)
14,Cc1ccc(-c2nnc(-n3nnc4ccccc43)c3ccccc23)cc1,6.18% (inactive)
15,O=C(CCl)Nc1cccc(CP(=O)(c2ccccc2)c2ccccc2)c1,22.4% (inactive)
16,Cc1ccc(S(=O)Cc2ccc(C(=O)N3CCN(C4CCCCC4)CC3)o2)cc1 (stereo not given),24.1% (inactive)
17,O=c1c2c3c(sc2n(CCN2CCCC2)c(=O)n1Cc1ccccc1)CCCCC3,-15% (inactive)
18,COc1ccc(-c2coc3c(C(=O)NC(C)C)cccc23)c(C)c1,10.8% (inactive)
19,COC(=O)c1ccccc1N=NNc1ccc([N+](=O)[O-])cc1,-132% (inactive)
20,CC1CC(=O)Nc2ccccc2N1S(=O)(=O)c1cccs1 (stereo not given),10.5% (inactive)
21,O=C1/C(=C\c2ccccc2Cl)SC(=S)N1CCC(=O)N1CCCc2ccccc21,105% (active)
22,Cc1ccccc1-c1nc(NC(C)C)nc2cc(-c3ccccc3)sc12,7.19% (inactive)
23,COc1ccc(OC)c(NC(=O)N[C@H](Cc2ccccc2)C(=O)NN)c1,9.08% (inactive)

row,Compound,inhibition
1,CC=CCn1c(SCCCc2ccccc2)nc2c1c(=O)[nH]c(=O)n2C,0.45% (inactive)
2,Cc1ccccc1S(=O)(=O)NC(=O)C1(C)CCN1C(=O)Cc1ccc(Cl)cc1Cl (stereo not given),3.83% (inactive)
3,Cc1cccc(-c2cnc(C(O)c3cc(C)cc(C)c3)[nH]2)c1 (stereo not given),15.8% (inactive)
4,Cc1cc2c(cc1C)N1C(=O)c3cc4ccccc4cc3NC(=O)C1C(=O)N2 (stereo not given),9.54% (inactive)
5,Cc1ccc(-c2nc3ccccc3[nH]2)cc1NC(=O)c1sc2ccccc2c1Cl,50.7% (active)
6,CC(=O)Nc1ccc(CNc2nc(NCCN(C)C)nc3cc(-c4ccccc4)sc23)cc1,97.3% (active)
7,C[N+]1(CCNC(=O)/C=N/O)CCCCC1,17% (inactive)
8,Cc1cccc(N2C(=O)SC(SC(=Nc3ccccc3)Nc3ccccc3)C2=O)c1 (stereo not given),-30% (inactive)
9,COC(=O)CC1=NN(c2ccccc2)C(=O)C1,5.53% (inactive)
10,O=C(Nc1ccccc1C(=O)NCC1CCCO1)c1ccccc1F (stereo not given),6% (inactive)
11,COc1cccc(/C=N/Nc2cc(C)nc(-c3ccccc3O)n2)c1O,79.9% (active)
12,COc1cc(/C=C2/C(=O)ON=C2C)ccc1OCc1cccc(F)c1,45.1% (inactive)
13,CC(C)CNC(=O)C(=O)NCC(c1ccc2c(c1)OCO2)N1CCOCC1 (stereo not given),-15.4% (inactive)
14,O=C(/C=C/c1ccc([N+](=O)[O-])o1)NNC(=O)c1ccc(F)cc1,99.4% (active)
15,O=C(NCCCN1CCCCC1)c1ccc2c(c1)NC(=O)C(N1CCOCC1)S2 (stereo not given),-8.33% (inactive)
16,O=C1/C(=C/c2ccc(F)cc2)SC(=S)N1CCCC(=O)N1CCCCC1CCO (stereo not given),58.3% (active)
17,CC(=O)Nc1cccc(-c2cc3nc(NCc4cccnc4)n(C)c(=O)c3s2)c1,-27.3% (inactive)
18,CC(=O)Nc1ccc(C=CC(=O)c2ccc([N+](=O)[O-])cc2)cc1,4.26% (inactive)
19,CCOc1ccc(N2CC(C(=O)N/N=C/c3sccc3C)CC2=O)cc1 (stereo not given),13.4% (inactive)
20,COc1ccc2c(c1)c(=Cc1ccc(N(C)C)cc1)c1cc(-c3ccccc3)[n+](C)n12,104% (active)
21,O=C(Nc1ccc2c(c1)OCCO2)C(C1CC1)N1CCC(Cc2ccccc2)CC1 (stereo not given),-10.2% (inactive)
